Where “and” joins values, the source holds several entries; their conditions need not be identical. Identical values can stand only once. Records with an inconclusive call do not appear. Calls of active or inactive are those of the source. Unless noted, calls come from the whole dose curve; as a rule, active = well fitted inhibition curve with a large enough effect; inconclusive = small, poorly fitted or top-dose-only effect; inactive = flat fitted curve, though single readings scatter.
What was measured:
[1] = Drug repurposing screens with cells derived from glioblastoma tumor samples (AID 1345199); conditions: GBM patient neurospheres viability, ATP luminescence, 48 h; note: nearly all actives have a fitted effect of over 40% in size; note: potency is the fitted concentration of half-maximal effect; for activity, negative = cell killing: % is set by controls: 0 for no effect and ±100 for the full control effect
Method in brief: (§1)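 Primary testing used CD133+ neurospheres from four GBM patients, seven concentrations, 48 h exposure and ATP-based viability; confirmation added three slower-growing patient lines.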

astro = control astrocytes; experiment: as above; conditions: viability, ATP luminescence, 48 h; series mostly up to 45.9 µM
Method in brief: as §1

[2] = target: Nuclear receptor subfamily 1 group I member 2 (Rattus norvegicus) (UniProt Q9R1A7); experiment: qHTS assay for small molecule activators of the rat pregnane X receptor (rPXR) signaling pathway (AID 651751; call rule not given here; note: 0% is about no effect); conditions: rPXR reporter cells, luciferase (One-Glo), 24 h
Sequence of Nuclear receptor subfamily 1 group I member 2 (Rattus norvegicus) (Q9R1A7 whole entry, looked up): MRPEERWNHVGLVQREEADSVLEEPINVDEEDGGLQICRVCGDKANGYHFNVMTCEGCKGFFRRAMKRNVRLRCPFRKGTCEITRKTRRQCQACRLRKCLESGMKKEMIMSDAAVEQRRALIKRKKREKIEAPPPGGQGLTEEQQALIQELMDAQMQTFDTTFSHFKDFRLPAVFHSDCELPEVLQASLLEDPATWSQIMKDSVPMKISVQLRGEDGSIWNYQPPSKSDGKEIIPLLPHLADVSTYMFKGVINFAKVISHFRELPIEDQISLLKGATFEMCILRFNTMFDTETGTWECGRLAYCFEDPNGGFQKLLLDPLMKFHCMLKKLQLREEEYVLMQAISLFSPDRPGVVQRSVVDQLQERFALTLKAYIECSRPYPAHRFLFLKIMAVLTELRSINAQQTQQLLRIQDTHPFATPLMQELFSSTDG

[3] = qHTS assay for small molecule activators of the human pregnane X receptor (PXR) signaling pathway (AID 720659; call rule not given here; note: 0% is about no effect); conditions: DPX-2 HepG2 CYP3A4-luciferase, 24 h; series mostly up to 92.3 µM
[4] = at 45.9 µM (top of the series), tumour line B
[5] = at 46.1 µM (top of the series), tumour line C
[6] = at 45.9 µM (top of the series), tumour line D
[7] = at 46 µM (top of the series), tumour line A

COc1cc2[nH]c(C)c(CCN3CCN(c4ccccc4)CC3)c2cc1OC
active: Potency ([1]; tumour line A) 15.8 µM
inactive: activity, negative = cell killing [1, 4] -18.7% | activity, negative = cell killing [1, 5] -15.6% | Potency (astro)

CC(C(=O)O)c1ccc(C2CCCCC2)c2ccccc12 (stereo not drawn)
inactive: activity, negative = cell killing [1, 4] -3.21% | activity, negative = cell killing [1, 6] -15.4% | activity, negative = cell killing [1, 5] -7.75% | Potency (astro)

CC1(C)S[C@@H]2[C@H](NC(=O)[C@H](N)c3ccccc3)C(=O)N2[C@H]1C(=O)OCOC(=O)[C@@H]1N2C(=O)C[C@H]2S(=O)(=O)C1(C)C
inactive: activity, negative = cell killing [1, 4] -6.39% | activity, negative = cell killing [1, 6] -14.9% | activity, negative = cell killing [1, 5] -15.8% | Potency (astro)

CN(C)Cc1ccccc1
inactive: activity, negative = cell killing [1, 4] -9.24% | activity, negative = cell killing [1, 6] 4.8% | activity, negative = cell killing [1, 7] -29.4% | activity, negative = cell killing [1, 5] -2.01% | Potency (astro) | max response [2] 2.69% | outcome [3]

CC1(C)S[C@@H]2[C@H](NC(=O)C(C(=O)Oc3ccc4c(c3)CCC4)c3ccccc3)C(=O)N2[C@H]1C(=O)O (stereo partly drawn)
inactive: activity, negative = cell killing [1, 4] -10.7% | activity, negative = cell killing [1, 6] -5.29% | activity, negative = cell killing [1, 7] -6.42% | activity, negative = cell killing [1, 5] 7.9% | Potency (astro)

C=C1C(=C/C=C2\CCC[C@]3(C)[C@@H]([C@H](C)CCCC(C)(C)O)CC[C@@H]23)C[C@@H](O)C[C@@H]1O
active: Potency ([1]; tumour line A) 17.8 µM | Potency ([1]; tumour line D) 20 µM | Potency (astro) 22.4 µM
inactive: activity, negative = cell killing [1, 4] -26.6%

CSCC[C@H](NC(=O)[C@H](Cc1ccc(OS(=O)(=O)O)cc1)NC(=O)[C@@H](N)CC(=O)O)C(=O)NCC(=O)N[C@@H](Cc1c[nH]c2ccccc12)C(=O)N[C@@H](CCSC)C(=O)N[C@@H](CC(=O)O)C(=O)N[C@@H](Cc1ccccc1)C(N)=O
inactive: activity, negative = cell killing [1, 4] -12.8% and -14.6% | activity, negative = cell killing [1, 6] -10.7% and -3.46% | activity, negative = cell killing [1, 7] -8.64% | activity, negative = cell killing [1, 5] 9.45% and -3.35% | Potency (astro)

From PubChem BioAssay (NCATS)
